# Measurements taken from article PMC4336329 (PLoS ONE, 2015).
# Screen size: about 310,000 compounds; about 14,000 (4.5%) showed an effect of 50% or more. The effect is printed as a negative number. The list comes from a sample in which strong results are over-represented; it also holds similar structures and randomly drawn compounds.
# Target: human ether-à-go-go-related gene (hERG) potassium channel (human, UniProt Q12809)
# Experiment: primary screen, population patch clamp on CHO cells stably expressing hERG; higher = less effect of the substance
# 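Also: peak tail current of the secondary pulse compared with the same well before compound.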
# Chain of human ether-à-go-go-related gene (hERG) potassium channel (Q12809 whole entry, looked up): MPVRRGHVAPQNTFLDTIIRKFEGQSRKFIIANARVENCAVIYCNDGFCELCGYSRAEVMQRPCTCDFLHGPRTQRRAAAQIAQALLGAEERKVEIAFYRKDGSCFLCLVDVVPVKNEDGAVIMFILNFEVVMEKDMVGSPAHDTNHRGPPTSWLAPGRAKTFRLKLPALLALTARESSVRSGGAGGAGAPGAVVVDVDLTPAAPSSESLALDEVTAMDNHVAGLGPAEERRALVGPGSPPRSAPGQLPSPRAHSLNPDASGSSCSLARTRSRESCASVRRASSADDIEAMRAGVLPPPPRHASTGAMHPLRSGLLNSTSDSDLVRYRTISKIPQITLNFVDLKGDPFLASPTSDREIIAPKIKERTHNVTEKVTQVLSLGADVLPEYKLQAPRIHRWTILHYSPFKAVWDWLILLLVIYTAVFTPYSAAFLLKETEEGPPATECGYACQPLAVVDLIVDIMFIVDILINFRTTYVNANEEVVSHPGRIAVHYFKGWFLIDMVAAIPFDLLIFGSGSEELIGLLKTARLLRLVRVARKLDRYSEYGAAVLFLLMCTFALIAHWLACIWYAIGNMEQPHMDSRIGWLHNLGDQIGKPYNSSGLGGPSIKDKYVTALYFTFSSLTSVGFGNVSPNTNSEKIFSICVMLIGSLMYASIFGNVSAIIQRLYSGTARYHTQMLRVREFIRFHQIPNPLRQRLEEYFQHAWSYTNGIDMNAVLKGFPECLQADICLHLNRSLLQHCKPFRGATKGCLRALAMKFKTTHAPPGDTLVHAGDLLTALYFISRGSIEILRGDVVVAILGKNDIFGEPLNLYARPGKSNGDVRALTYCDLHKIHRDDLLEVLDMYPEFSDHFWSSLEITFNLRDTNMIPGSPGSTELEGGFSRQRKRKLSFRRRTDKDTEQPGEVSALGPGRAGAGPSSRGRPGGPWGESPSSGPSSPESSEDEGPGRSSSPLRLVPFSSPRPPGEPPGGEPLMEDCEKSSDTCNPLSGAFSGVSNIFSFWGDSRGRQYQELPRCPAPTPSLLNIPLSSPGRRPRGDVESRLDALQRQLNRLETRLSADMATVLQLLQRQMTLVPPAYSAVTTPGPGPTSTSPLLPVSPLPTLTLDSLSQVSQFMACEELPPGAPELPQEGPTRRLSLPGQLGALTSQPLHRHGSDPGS
row,SMILES,"hERG current change (%, negative = inhibition) at 10uM [%]"
1,CN(CC(=O)Nc1ccccc1Cl)C(=O)c1ccc(N2CCCCCC2)c([N+](=O)[O-])c1,-20.2
2,COc1cc(C(=O)N2CCC(N3CCCCCC3)CC2)cc(OC)c1OC.O=C(O)C(=O)O,-2.57
3,Cc1ccc2nc3c(c(Nc4ccccc4)c2c1)CCC3.Cl,-71.7
4,COc1ccc(-c2nc3ccccn3c2NCc2ccc3c(c2)OCO3)cc1,-82.4
5,COc1ccc(CCn2c(SCCN3CCCCC3)nc3ccccc3c2=O)cc1OC,-53.3
6,CCOC(=O)N1CCN(Cc2nc3ccc([N+](=O)[O-])cc3c(=O)n2-c2cccc(OC)c2)CC1,-39.8
7,CCN1C[C@]2(C)CC[C@H](OC)[C@]34C2[C@H](OC(C)=O)[C@@]2(OCO[C@@]25C[C@H](OC)[C@H]2C[C@]3(O)C5[C@H]2OC)[C@@H]14,39.8
8,O=C(c1cc(F)c(F)cc1Cl)N1CCN(CCc2ccccc2)CC1,-71.6
9,CCn1c(=O)cc(OCC(=O)NCCCN2CCN(c3cccc(Cl)c3)CC2)c2ccccc21,-61.1
10,CCC(=O)Nc1sc2c(c1C(N)=O)CCN(C(C)=O)C2,10.7
11,Cc1cccnc1NC(=O)C1CCN(S(=O)(=O)c2cccs2)CC1,-6.07
12,COc1cc(OC)c2cc[nH]c2c1,27.3
13,CCOC(=O)N1CCN(Cc2nc3cc(NC(=O)c4ccco4)ccc3n2C)CC1,-26.5
14,O=C(NC1CCN(Cc2ccccc2)CC1)c1ccc(Oc2cc(Cl)cc(Cl)c2)o1,-6.95
15,O=c1nc(-c2ccccc2)n(-c2ccccc2)[nH]1,1.69
16,CN1CCC(=NNC(=O)c2ccc(N(Cc3ccc(Cl)cc3)S(C)(=O)=O)cc2)CC1,-38
17,O=C(/C=C/c1cccc([N+](=O)[O-])c1)NCCSCc1c(Cl)cccc1Cl,-11.9
18,Cn1c2c(c(=O)n(C)c1=O)CN(Cc1ccco1)CN2,4.7
19,COC(=O)/C(=C\Nc1ccccc1)NC(=O)c1ccc(Cl)cc1Cl,-17.2
20,CN(C)c1ccc(CNC(=O)CCNS(=O)(=O)c2cc(Br)cnc2N)cc1,12
21,Cc1cccc(Nc2ccc(C(=O)N3CCOCC3)cn2)c1,10.7

row,SMILES,"hERG current change (%, negative = inhibition) at 10uM [%]"
1,COC(=O)C1=C(c2ccc3ccccc3c2)C[C@@H]2CC[C@H]1N2C(=O)N1CCCCC1,2.21
2,CCC(=O)NC(c1cccs1)c1cc(Cl)c2cccnc2c1O (stereo not drawn),-2.87
3,CN(CC(=O)Nc1ccc(Cl)c(Cl)c1)C(=O)/C=C/c1ccc(F)cc1,1.66
4,CC(=O)c1cccc(CN2CCN(Cc3ccc(F)cc3)C(CCO)C2)c1 (stereo not drawn),-32.9
5,COc1ccc(C2C3=C(CC(C)(C)CC3=O)OC(N)=C2[N+](=O)[O-])cc1 (stereo not drawn),8.74
6,COc1ccc(N2C(=O)CC(NCc3cccc(F)c3)C2=O)cc1 (stereo not drawn),-13.3
7,CN(Cc1cnccn1)Cc1nc(Cc2ccccc2F)no1,-0.154
8,CCn1c(SCC(=O)N/N=C/C=C/c2ccco2)nnc1-c1ccccc1,-34.7
9,C=CCn1c(=O)/c(=C\c2ccccn2)s/c1=C(/C#N)C(=O)NCC1CCCO1 (stereo not drawn),-3.51
10,COc1cccc(CN(CC(=O)NCC2CCCO2)C(=O)CNS(=O)(=O)c2ccccc2)c1 (stereo not drawn),7.52
11,Cc1ccc([N+](=O)[O-])cc1N=C(c1ccc([N+](=O)[O-])cc1)N1CCOCC1,-20.8
12,Cc1oc(-c2ccccc2F)nc1CN1CCC(C(=O)NCc2cccs2)CC1,-63.7
13,Cc1ccc(CN2CCC(n3nccc3NC(=O)CCOc3ccccc3)CC2)o1,-20.7
14,OC(CNC1Cc2ccccc2C1)COc1ccc(Cl)cc1 (stereo not drawn),-68.8
15,Cc1ccccc1NC(=O)c1c(C)[nH]c(=S)c(C#N)c1-c1ccc(Cl)cc1,21.1
16,Cc1ccc(N(CC(O)CN2CCCCC2)S(=O)(=O)c2ccccc2[N+](=O)[O-])cc1 (stereo not drawn),-70.9
17,Cc1cc(C)c(S(=O)(=O)NCCCn2ccnc2)cc1C,4.04
18,c1ccc(Nc2ccccn2)nc1,7.19
19,COC(=O)n1ccc(C(=O)Nc2ccccc2F)n1,-8.09
20,O=C(O)CCC(=O)c1ccc2c(c1)OCCO2,1.89
21,O=[N+]([O-])CC(c1ccccc1)c1c[nH]c2ccccc12 (stereo not drawn),10.6
